{"source": "PubChem BioAssay AID686978", "about": "(National Center for Advancing Translational Sciences (NCATS), 2013)", "note": "The whole screen tested about 420,000 compounds, of which about 64,000 (15%) were called active. Another 27% or so got no clear call; they are omitted. Calls follow the shape of the dose curve; as a rule, active = well fitted inhibition curve with a large enough effect; inconclusive = small, poorly fitted or top-dose-only effect; inactive = flat fitted curve, though single readings scatter. The list is a sample of the results. % is scaled to controls: 0 for no effect and ±100 for the full control effect; potency is read from the fitted curve at half-maximal effect."}
{"assay": "qHTS for Inhibitors of human tyrosyl-DNA phosphodiesterase 1 (TDP1): qHTS in cells in absence of CPT; also: nearly all actives have a fitted effect of over 55% in size", "conditions": "DT40 Tdp1-/- hTDP1 cells, no CPT, ATP luminescence, 48 h; activity change, negative = growth inhibition: at 46.2 µM (top of the series)", "source_text": "Human tyrosyl-DNA phosphodiesterase 1 (TDP1) is a novel repair gene, and we propose to use it as a new target for anticancer drug development. TDP1 is not an essential protein, but under treatment with topoisomerase I poison (camptothecin: CPT), TDP1 works as a critical factor for cell survival. To directly identify novel TDP1 inhibitors active in a cellular environment, we have knocked-out the Tdp1 gene in chicken DT40 cells (Tdp1-/-) and generated a complemented counterpart cells that contains a stable transfection of the human TDP1 gene (Tdp1-/-;hTDP1 cells). For the primary screen, Tdp1-/-;hTDP1 cells will be exposed to small molecules in the presence or absence of CPT, and their growth kinetics will be evaluated after 48 hours by measuring ATP activity. […] The hit compounds will then be evaluated in the presence or absence of CPT using Tdp1-/- cells. […] In tertiary assays, biochemical gel-based assays will be used to assess whether the hit compounds specifically target TDP1.\nTo this end, we have screened this cell line against the MLSMR in two primary screens. In one screen we add CPT and in the other we screen in the absence of CPT; this AID represents the screen where CPT was absent.\nNIH Chemical Genomics Center [NCGC]\nNIH Molecular Libraries Probe Centers Network [MLPCN]\nAssay Submitter (PI): Yves Pommier, NCI\nDT40-hTDP1 cells without 20 nM Camptothecin (add 20 microL of DMSO in 1 L of cell culture medium) were dispensed at 400 cells/5microL/well in tissue culture treated 1536-well white wall/solid bottom assay plates (Greiner Bio-One North America, NC, U.S.A.) using a Multidrop Combi 8 channel dispenser (Thermo Fisher, Waltham, MA, USA). 23 nL compounds and controls were transferred using the pin tool (Kalypsys, San Diego, CA, USA) to the assay plates. The assay plates were then incubated at 37 masculineC for a minimum 48 hr. Three microL of Cell Titer Glo solution was added to the plates and incubated at RT in dark for 30 min. Luminescence was read using ViewLux (Perkin Elmer) with 1 sec exposure slow speed, high gain and 2x binning."}
{"smiles": "CCc1nnc(NC(=O)/C=C/c2ccc(C)o2)s1", "activity change, negative = growth inhibition": "5.94% (inactive)"}
{"smiles": "CC(=O)Nc1ccccc1Sc1ccc2c3c(cccc13)C(=O)N(c1ccc(C)cc1)C2=O", "Potency": "16.4 µM (active)"}
{"smiles": "COc1ccc2oc(N)c(C=O)c(=O)c2c1", "activity change, negative = growth inhibition": "0.424% (inactive)"}
{"smiles": "COC(=O)c1ccc2ccccc2c1OC1OC(CO)C(O)C(O)C1NC(C)=O", "note": "(stereo not drawn)", "activity change, negative = growth inhibition": "-14.3% (inactive)"}
{"smiles": "Cc1ccc(Nc2nc(Cl)c(C=O)s2)cc1", "Potency": "23.1 µM (active)"}
{"smiles": "CC(NC(=O)C(=O)Nc1nccs1)c1ccccc1", "note": "(stereo not drawn)", "activity change, negative = growth inhibition": "-1.11% (inactive)"}
{"smiles": "CCCOc1ccc(-c2nc(N)n[nH]2)cc1", "activity change, negative = growth inhibition": "-15.1% (inactive)"}
{"smiles": "Cc1cc(C)cc(C(=O)NC(CC(N)=O)c2ccc(N3CCC(N4CCCCC4)CC3)c([N+](=O)[O-])c2)c1", "note": "(stereo not drawn)", "activity change, negative = growth inhibition": "3.31% (inactive)"}
{"smiles": "COc1ccc(C(=O)OCC(=O)N2CC(=O)Nc3ccccc32)cc1Br", "activity change, negative = growth inhibition": "-13.8% (inactive)"}
{"smiles": "CCOC(=O)N1CCN(S(=O)(=O)c2ccc(Br)cc2)CC1", "activity change, negative = growth inhibition": "2.06% (inactive)"}
{"smiles": "O=c1cc(O)c(-c2cccc(C(F)(F)F)c2)c(Cl)[nH]1", "activity change, negative = growth inhibition": "-13.8% (inactive)"}
{"smiles": "COc1nc(N(C)C)nc(N2CC(=O)N(CCNS(=O)(=O)c3ccc(C)cc3)C2=N)n1", "activity change, negative = growth inhibition": "-15.3% (inactive)"}
{"smiles": "O=C1NCC(c2ccccc2)(c2ccccc2)C(=O)N1", "activity change, negative = growth inhibition": "-4.04% (inactive)"}
{"smiles": "COc1cccc(NC(=O)CN2C(=O)c3ccccc3Sc3ncccc32)c1", "Potency": "18.4 µM (active)"}
{"smiles": "O=C(Cc1ccc(Cl)cc1)Nc1ccc2nn(-c3ccc(Cl)cc3)nc2c1", "activity change, negative = growth inhibition": "-8% (inactive)"}
{"smiles": "Cc1ccc(CNS(=O)(=O)CCNC(=O)c2ccccc2)cc1", "activity change, negative = growth inhibition": "-5.2% (inactive)"}
{"smiles": "CCc1nccn1S(=O)(=O)c1cccc([N+](=O)[O-])c1", "activity change, negative = growth inhibition": "0.702% (inactive)"}
{"smiles": "COc1ccc(/C=N/OCC(=O)N(Cc2ccccc2)c2ccccc2C(=O)O)cc1", "activity change, negative = growth inhibition": "-1.1% (inactive)"}
{"smiles": "Cn1nc(C(C)(C)C)c([N+](=O)[O-])c1C(N)=O", "activity change, negative = growth inhibition": "-6.79% (inactive)"}
{"smiles": "CCOC(=O)c1ccc(NC(=O)Cn2c(=O)cc(C)c3c(C)nn(-c4cccc(F)c4)c32)cc1", "Potency": "18.4 µM (active)"}
{"smiles": "CCCCCCN1CCN(C2CN(Cc3cn(CCCCCC)nn3)S(=O)(=O)C2)CC1", "note": "(stereo not drawn)", "Potency": "20.6 µM (active)"}
{"smiles": "O=C(c1cc(-c2cccs2)on1)N1CCCCC1", "activity change, negative = growth inhibition": "-7.2% (inactive)"}
{"smiles": "O=C(CSc1n[nH]c(-c2ccccc2)n1)N1CCCCC1", "activity change, negative = growth inhibition": "-7.63% (inactive)"}
{"smiles": "O=C(NCc1ccncc1)C(=O)NCC1OCCN1S(=O)(=O)c1ccc(Br)cc1", "note": "(stereo not drawn)", "activity change, negative = growth inhibition": "-29.5% (inactive)"}
{"smiles": "N#Cc1c(N)sc2c1CCN(C(=O)OCc1ccccc1)C2", "activity change, negative = growth inhibition": "-24.9% (inactive)"}
{"smiles": "C/C=N/N(c1ccccc1)c1ccccc1", "activity change, negative = growth inhibition": "0.354% (inactive)"}
{"smiles": "O=C(Nc1ccc(-c2csc(Nc3cccc(C(F)(F)F)c3)n2)cc1)c1cccc(C(F)(F)F)c1", "Potency": "6.51 µM (active)"}
{"smiles": "O=C(CSc1oc(-c2ccccc2)nc1S(=O)(=O)c1ccc(Br)cc1)NC1CCCCC1", "activity change, negative = growth inhibition": "-0.03% (inactive)"}
{"smiles": "CSC1=NCCN1C(=O)Cc1cccc2ccccc12", "activity change, negative = growth inhibition": "8.2% (inactive)"}
{"smiles": "CC(=O)NC12CC3CC(C1)CC(C(=O)N1CCN(C(=O)c4ccco4)CC1)(C3)C2", "activity change, negative = growth inhibition": "22.3% (inactive)"}
{"smiles": "CC(Sc1ncnc2c1cnn2-c1ccccc1)C(=O)Nc1ccc(N2CCOCC2)cc1", "note": "(stereo not drawn)", "activity change, negative = growth inhibition": "-1.88% (inactive)"}
{"smiles": "COc1ccccc1CNC(=O)COC(=O)CNS(=O)(=O)c1ccc(NC(C)=O)cc1", "activity change, negative = growth inhibition": "11.4% (inactive)"}
{"smiles": "Cc1ccc(CN2CCCn3nc(C(=O)NCc4ccccc4Cl)cc3C2=O)cc1", "Potency": "25.9 µM (active)"}
{"smiles": "COc1ccc(N2C(=O)C3CCCN3C2c2cc(OC)c(OC)cc2OC)cc1", "note": "(stereo not drawn)", "activity change, negative = growth inhibition": "-20.9% (inactive)"}
{"smiles": "CCOc1ccc(OCC(=O)OC(C)C(=O)NC2CCCCC2C)cc1", "note": "(stereo not drawn)", "activity change, negative = growth inhibition": "-6.76% (inactive)"}
{"smiles": "COc1cc(OC)cc(C(=O)Nc2ccc3nc(Nc4cccc(C(F)(F)F)c4)cc(C)c3c2)c1", "Potency": "5.8 µM (active)"}
{"smiles": "O=C(O)C1C2CC2CN1C(=O)c1ccc(Cl)cc1Cl", "note": "(stereo not drawn)", "activity change, negative = growth inhibition": "-14.9% (inactive)"}
{"smiles": "O=C(c1ccccc1Cl)N(Cc1ccccc1F)N1C(=O)CCCC1=O", "activity change, negative = growth inhibition": "1.49% (inactive)"}
{"smiles": "Cc1ccc(S(=O)(=O)N(CC(=O)Nc2cccc([N+](=O)[O-])c2)Cc2ccc(Cl)cc2)cc1", "Potency": "25.9 µM (active)"}
{"smiles": "CC1(C)CC(=O)C(N=Nc2ccc(S(=O)(=O)N3CCCCCC3)cc2)=C(O)C1", "activity change, negative = growth inhibition": "0.194% (inactive)"}
{"smiles": "CCNC(=O)COC(=O)CCNC(=O)c1cccc(C)c1", "activity change, negative = growth inhibition": "-4.54% (inactive)"}
{"smiles": "O=S(=O)(c1ccc(-c2ccno2)s1)N1CCCCC1", "activity change, negative = growth inhibition": "-13% (inactive)"}
{"smiles": "c1ccc(C2c3[nH]c4ccccc4c3CCN2Cc2cccn2-c2cccnc2)nc1", "note": "(stereo not drawn)", "Potency": "5.8 µM (active)"}
{"smiles": "CCOC(=O)C1=C(c2ccccc2)NC(=O)NC1c1cc(OCC)c(O)c([N+](=O)[O-])c1", "note": "(stereo not drawn)", "activity change, negative = growth inhibition": "-13.7% (inactive)"}
{"smiles": "Cc1ccc2c(c1)N(C(=O)CCC(=O)NCc1cccnc1)CCO2", "activity change, negative = growth inhibition": "-4.05% (inactive)"}
{"smiles": "O=C(Nc1ccccc1C(F)(F)F)c1cc(-c2ccc(O)cc2)on1", "activity change, negative = growth inhibition": "-22.7% (inactive)"}
{"smiles": "COc1ccc(CNC(=O)COc2cccnc2[N+](=O)[O-])cc1", "activity change, negative = growth inhibition": "20.7% (inactive)"}
{"smiles": "Cc1ccc(NC(=O)c2ccccn2)cc1S(=O)(=O)N1CCOCC1", "activity change, negative = growth inhibition": "-6.82% (inactive)"}
{"smiles": "N/C(Cc1ccc([N+](=O)[O-])cc1)=N\\OC(=O)COc1ccc2ccccc2c1", "activity change, negative = growth inhibition": "-4.59% (inactive)"}
{"smiles": "COc1ccccc1-c1nc(C#N)c(N2CCC(C(N)=O)CC2)o1", "activity change, negative = growth inhibition": "-5.1% (inactive)"}
{"smiles": "Cc1cccc(-c2nnc(SCC(=O)O)n2Cc2ccccc2)c1", "activity change, negative = growth inhibition": "4.53% (inactive)"}
{"smiles": "COc1ccc2[nH]c3ccc(OC)cc3c2c1", "activity change, negative = growth inhibition": "-13% (inactive)"}
{"smiles": "Cc1noc(NS(=O)(=O)c2ccc(N/C=C/C(=O)c3ccccc3)cc2)c1C", "activity change, negative = growth inhibition": "-7.47% (inactive)"}
{"smiles": "Cc1cccc(C)c1NC(=O)CNC(=O)Cc1ccc(Br)cc1", "activity change, negative = growth inhibition": "-15.9% (inactive)"}
{"smiles": "O=C(NCC1CCN(Cc2ccccc2Cl)CC1)Nc1cccc(Cl)c1", "Potency": "18.4 µM (active)"}
{"smiles": "COc1ccc(Cc2nnc(NC(=O)c3ccc(OC)cc3OC)s2)cc1", "activity change, negative = growth inhibition": "-7.52% (inactive)"}
{"smiles": "O=C(CNC(=O)c1ccccc1F)OCC(=O)c1c[nH]c2ccccc12", "activity change, negative = growth inhibition": "15% (inactive)"}
{"smiles": "CC(OC(=O)CNS(=O)(=O)/C=C/c1ccccc1)C(=O)Nc1ccc(S(=O)(=O)N2CCCC2)cc1", "note": "(stereo not drawn)", "activity change, negative = growth inhibition": "-12.5% (inactive)"}
